Experiment [1] is described as follows: NCI Yeast Anticancer Drug Screen. Data for the rad50 strain (AID 155).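 Note: 0% = growth of vehicle-only cultures of the same strain.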 The conditions noted are these: S. cerevisiae rad50 strain growth inhibition, active compounds read high. In short, it runs like this:
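Compounds were tested on a yeast strain with an engineered DNA damage repair alteration; the reported value is growth inhibition normalised to vehicle treatment.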

A short description of experiment [2]: NCI Yeast Anticancer Drug Screen. Data for the mec2-1 strain (AID 157). The conditions noted are these: S. cerevisiae mec2-1 strain, active compounds read high. The gist of the method:
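Strain: mec2-1 (DNA repair/cell cycle alteration). Compound exposure, then growth measured; inhibition expressed relative to vehicle.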

Experiment [3] is described as follows: NCI Yeast Anticancer Drug Screen. Data for the sgs1 mgt1 strain (AID 161).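 Note: 0% = growth of cultures given vehicle only.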 The conditions noted are these: S. cerevisiae sgs1 mgt1 strain, active compounds read high. The gist of the method:
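Inhibition of yeast growth, normalised to vehicle-treated controls, is reported for a strain bearing genetic alterations in DNA damage repair.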

A short description of experiment [4]: NCI Yeast Anticancer Drug Screen. Data for the cln2 rad14 strain (AID 165).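 Note: 0% = growth equal to vehicle treated cultures.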 The conditions noted are these: S. cerevisiae cln2 rad14 strain, active compounds read high. In short, it runs like this: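 Compounds are applied to the cln2 rad14 yeast strain, and growth is then compared with that of vehicle-treated cultures to give inhibition.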
Experiment [5] in a line: NCI Yeast Anticancer Drug Screen. Data for the bub3 strain (AID 167). As to conditions: S. cerevisiae bub3 mutant strain, active compounds read high. The gist of the method: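 Growth of a checkpoint-deficient yeast mutant is measured after compound exposure. Values represent inhibition relative to vehicle.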
Experiment [6] is described as follows: NCI Yeast Anticancer Drug Screen. Data for the mlh1 rad18 strain (AID 175). As to conditions: S. cerevisiae mlh1 rad18 strain growth inhibition, active compounds read high. The gist of the method: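 Read-out is yeast growth inhibition, calculated against vehicle-only controls. The compound was applied to a strain engineered with DNA damage repair alterations.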
The mark [7] stands for this setting: at 5.0 µM (retest, dose inferred, filed as 0.5).
Setting [8] is: at 50.0 µM (retest, dose inferred, filed as 5.0).

About 79,000 compounds went through this panel and 15% of them were active in at least one assay; those are over-represented in the sample as a whole. A number with no mark means an inactive call. The source made the active and inactive calls. Cut-off read from the data, not from the text of the source: active = growth inhibition above about 70%; inactive = the rest.

For the compound `CC1=C(C(=O)NCc2ccccc2)C(c2ccccc2O)C(C(=O)NCc2ccccc2)=C(C)N1`, the growth inhibition in experiment [1] (setting [7]) was 27%; in experiment [1] (setting [8]), 27%; in experiment [1] (at 50.0 µM), 87.3% (active); in experiment [2] (setting [7]), 17%; in experiment [2] (setting [8]) it was 17%; in experiment [2] (at 50.0 µM), 85% (active). Also, the growth inhibition was 17% in experiment [3] (setting [7]); 17% in experiment [3] (setting [8]); 79.7% (active) in experiment [3] (at 50.0 µM); 13% in experiment [4] (setting [7]); 13% in experiment [4] (setting [8]); 71.4% (active) in experiment [4] (at 50.0 µM). Also, the growth inhibition in experiment [5] (setting [7]) is 7%; in experiment [5] (setting [8]) it was 7%; in experiment [5] (at 50.0 µM), 86.4% (active); in experiment [6] (setting [7]), 15%; in experiment [6] (setting [8]) it was 15%; in experiment [6] (at 50.0 µM), 78.2% (active).
Regarding `C[C@]12CCC(=O)C=C1CC[C@@H]1[C@@H]2[C@@H](O)C[C@@]2(C)[C@H]1CC[C@]2(O)C(=O)COC(=O)CCC1CCCC1`, the growth inhibition in experiment [1] (setting [7]) is 83% (active); in experiment [1] (setting [8]), 91% (active); in experiment [1] (at 50.0 µM), 83.9% (active); in experiment [2] (setting [7]) it was 29%; in experiment [2] (setting [8]) it was 95% (active); in experiment [2] (at 50.0 µM), 84.1% (active). The growth inhibition in experiment [3] (setting [7]) is 51%; in experiment [3] (setting [8]) it was 96% (active); in experiment [3] (at 50.0 µM), 82% (active); in experiment [4] (setting [7]), 49%; in experiment [4] (setting [8]), 96% (active); in experiment [4] (at 50.0 µM) it was 82.7% (active). Besides, the growth inhibition in experiment [5] (setting [7]) is 51%; in experiment [5] (setting [8]) it was 95% (active); in experiment [5] (at 50.0 µM) it was 77.2% (active); in experiment [6] (setting [7]) it was 75% (active); in experiment [6] (setting [8]), 92% (active); in experiment [6] (at 50.0 µM), 84.3% (active).
In the case of `CCN(CC)CCCC(C)Nc1cc(C)nc2c1ccc1c2ccc2c(NC(C)CCCN(CC)CC)cc(C)nc21` (configuration not stated), the growth inhibition in experiment [1] (setting [7]) was -2%; in experiment [1] (setting [8]) it was 61%; in experiment [1] (at 50.0 µM), 58.1%; in experiment [2] (setting [7]), -39%; in experiment [2] (setting [8]) it was 91% (active); in experiment [2] (at 50.0 µM), 53.7%. Further, the growth inhibition in experiment [3] (setting [7]) was -1%; in experiment [3] (setting [8]), 59%; in experiment [3] (at 50.0 µM), 49.5%; in experiment [4] (setting [7]), 7%; in experiment [4] (setting [8]), 20%; in experiment [4] (at 50.0 µM) it was 71.4% (active). For the same compound, the growth inhibition was -2% in experiment [5] (setting [7]); 96% (active) in experiment [5] (setting [8]); 96.3% (active) in experiment [5] (at 50.0 µM); -1% in experiment [6] (setting [7]); 85% (active) in experiment [6] (setting [8]); 54.2% in experiment [6] (at 50.0 µM).
With `O=c1cc2cccccc-2cc1O`, the growth inhibition in experiment [1] (setting [7]) is -132%; in experiment [1] (setting [8]), 94% (active); in experiment [1] (at 50.0 µM), 87.2% (active); in experiment [2] (setting [7]), -42%; in experiment [2] (setting [8]), 95% (active); in experiment [2] (at 50.0 µM), 70% (active). In addition, the growth inhibition in experiment [3] (setting [7]) was -48%; in experiment [3] (setting [8]), 96% (active); in experiment [3] (at 50.0 µM), 83.5% (active); in experiment [4] (setting [7]), -43%; in experiment [4] (setting [8]), 89% (active); in experiment [4] (at 50.0 µM), 86% (active). For the same compound, the growth inhibition in experiment [5] (setting [7]) is -65%; in experiment [5] (setting [8]), 95% (active); in experiment [5] (at 50.0 µM), 91.5% (active); in experiment [6] (setting [7]) it was -130%; in experiment [6] (setting [8]) it was 95% (active); in experiment [6] (at 50.0 µM), 86.3% (active).
In the case of `CN[C@@H](Cc1cccc2ccccc12)C(=O)N[C@@H](CC(C)C)B(O)O`, the growth inhibition in experiment [1] (setting [7]) was 34%; in experiment [1] (setting [8]) it was 51%; in experiment [1] (at 50.0 µM) it was 27.1%; in experiment [2] (setting [7]), 37%; in experiment [2] (setting [8]), 40%; in experiment [2] (at 50.0 µM), 12.1%. The growth inhibition in experiment [3] (setting [7]) was 16%; in experiment [3] (setting [8]), 18%; in experiment [3] (at 50.0 µM), 3.85%; in experiment [4] (setting [7]) it was 53%; in experiment [4] (setting [8]), 54%; in experiment [4] (at 50.0 µM), 59.4%. Further, the growth inhibition in experiment [5] (setting [7]) was 25%; in experiment [5] (setting [8]) it was 16%; in experiment [5] (at 50.0 µM) it was 36.5%; in experiment [6] (setting [7]) it was 33%; in experiment [6] (setting [8]), 60%; in experiment [6] (at 50.0 µM) it was 16.4%.
Turning to `COc1cccc2c1C(=O)c1c(O)c3c(c(O)c1C2=O)C[C@@](O)(/C(C)=N\NC=O)C[C@@H]3OC1CC(N)C(O)C(C)O1` (some centres not stated), the growth inhibition was -3% in experiment [1] (setting [7]); 86% (active) in experiment [1] (setting [8]); 75% (active) in experiment [1] (at 50.0 µM); -1% in experiment [2] (setting [7]); 45% in experiment [2] (setting [8]); 49.5% in experiment [2] (at 50.0 µM). Besides, the growth inhibition in experiment [3] (setting [7]) was -4%; in experiment [3] (setting [8]), 38%; in experiment [3] (at 50.0 µM) it was 72.7% (active); in experiment [4] (setting [7]) it was 8%; in experiment [4] (setting [8]), 51%; in experiment [4] (at 50.0 µM), 39.9%. Also, the growth inhibition in experiment [5] (setting [7]) was 17%; in experiment [5] (setting [8]), 84% (active); in experiment [5] (at 50.0 µM), 76.5% (active); in experiment [6] (setting [7]) it was 4%; in experiment [6] (setting [8]), 90% (active); in experiment [6] (at 50.0 µM) it was 76% (active).
`O=c1cccc(C2CCc3cc(O)ccc3C2)[nH]1` (configuration not stated): the growth inhibition is -5% in experiment [1] (setting [7]); 3% in experiment [1] (setting [8]); -2.85% in experiment [1] (at 50.0 µM); 3% in experiment [2] (setting [7]); 1% in experiment [2] (setting [8]); 3.35% in experiment [2] (at 50.0 µM). The growth inhibition in experiment [3] (setting [7]) is -3%; in experiment [3] (setting [8]) it was 4%; in experiment [3] (at 50.0 µM), -5.05%; in experiment [4] (setting [7]) it was 1%; in experiment [4] (setting [8]), -18%; in experiment [4] (at 50.0 µM), 22.6%. Moreover, the growth inhibition in experiment [5] (setting [7]) was -3%; in experiment [5] (setting [8]), -11%; in experiment [5] (at 50.0 µM) it was -11.3%; in experiment [6] (setting [7]) it was -6%; in experiment [6] (setting [8]) it was 5%; in experiment [6] (at 50.0 µM), 13.2%.
For `Cc1ccc(Cc2nc(=S)[nH][nH]2)cc1`, the growth inhibition in experiment [1] (setting [7]) is 20%; in experiment [1] (setting [8]), 19%; in experiment [1] (at 50.0 µM), 1.6%; in experiment [2] (setting [7]), -3%; in experiment [2] (setting [8]) it was 6%; in experiment [2] (at 50.0 µM), -38.5%. Moreover, the growth inhibition in experiment [3] (setting [7]) is -3%; in experiment [3] (setting [8]), 9%; in experiment [3] (at 50.0 µM), -2.75%; in experiment [4] (setting [7]), 1%; in experiment [4] (setting [8]) it was 1%; in experiment [4] (at 50.0 µM), -9.2%. Moreover, the growth inhibition in experiment [5] (setting [7]) is 8%; in experiment [5] (setting [8]) it was 19%; in experiment [5] (at 50.0 µM) it was -6.3%; in experiment [6] (setting [7]), 14%; in experiment [6] (setting [8]) it was 21%; in experiment [6] (at 50.0 µM), -34.8%.
With `O=C1C(Cl)=C(Nc2cc(Cl)ccc2Cl)C(=O)c2ccccc21`, the growth inhibition in experiment [1] (setting [7]) is 45%; in experiment [1] (setting [8]), 99% (active); in experiment [1] (at 50.0 µM) it was 2.45%; in experiment [2] (setting [7]) it was 63%; in experiment [2] (setting [8]) it was 98% (active); in experiment [2] (at 50.0 µM), 97.9% (active). Also, the growth inhibition was 68% in experiment [3] (setting [7]); 100% (active) in experiment [3] (setting [8]); 98.7% (active) in experiment [3] (at 50.0 µM); 20% in experiment [4] (setting [7]); 95% (active) in experiment [4] (setting [8]); 78.8% (active) in experiment [4] (at 50.0 µM). The growth inhibition in experiment [5] (setting [7]) is 96% (active); in experiment [5] (setting [8]), 99% (active); in experiment [5] (at 50.0 µM), 99.5% (active); in experiment [6] (setting [7]), 64%; in experiment [6] (setting [8]) it was 98% (active); in experiment [6] (at 50.0 µM) it was 99.5% (active).
